# From the supplement of paper PMC8728848
# This is one part of a sample in which the strongest signals are shown more often than they occur.
# B1: Eosinophil-derived neurotoxin (EDN) (Homo sapiens), P10153 (protein)
# chain: MVPKLFTSQICLLLLLGLLAVEGSLHVKPPQFTWAQWFETQHINMTSQQCTNAMQVINNYQRRCKNQNTFLLTTFANVVNVCGNPNMTCPSNKTRKNCHHSGSQVPLIHCNLTTPSPQNISNCRYAQTPANMFYIVACDNRDQRRDPPQYPVVPVHLDRII
# Columns and labels:
# Test in all cases: glycan array binding signal (z-score within array); higher = stronger binding
# Conditions in all cases: glycan notation: IUPAC condensed, linker removed
# [1] = molecular target: Fuc(a1-2)Gal(b1-3)GlcNAc(b1-2)Man(a1-3)[Fuc(a1-2)Gal(b1-3)GlcNAc(b1-2)Man(a1-6)]Man(b1-4)GlcNAc(b1-4)GlcNAc
# How it was run: (§1)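 Glycan array data were curated from 3228 arrays in the Consortium for Functional Glycomics database and kept only where the protein sequence was available. Glycan names were converted to IUPAC-condensed notation, and columns mapping to the same glycan were averaged. The binding signal is a within-array Z-score, averaged across arrays of the same protein sequence at different concentrations or buffers and across linkers. Negative Z-scores can be read as non-binding.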
# [2] = molecular target: Fuc(a1-2)Gal(b1-4)[Fuc(a1-3)]GlcNAc
# How it was run: as §1
# [3] = molecular target: Fuc(a1-2)[Gal(a1-3)]Gal(b1-3)GalNAc
# How it was run: as §1
# [4] = molecular target: Fuc(a1-2)[Gal(a1-3)]Gal(b1-3)GlcNAc(b1-2)Man(a1-3)[Fuc(a1-2)[Gal(a1-3)]Gal(b1-3)GlcNAc(b1-2)Man(a1-6)]Man(b1-4)GlcNAc(b1-4)GlcNAc
# How it was run: as §1
# [5] = molecular target: Fuc(a1-2)[Gal(a1-3)]Gal(b1-4)GlcNAc(b1-3)GalNAc
# How it was run: as §1
# [6] = molecular target: Fuc(a1-2)[GalNAc(a1-3)]Gal(b1-3)GlcNAc(b1-2)Man(a1-3)[Fuc(a1-2)[GalNAc(a1-3)]Gal(b1-3)GlcNAc(b1-2)Man(a1-6)]Man(b1-4)GlcNAc(b1-4)GlcNAc
# How it was run: as §1
# [7] = molecular target: Fuc(a1-2)[GalNAc(a1-3)]Gal(b1-4)GlcNAc(b1-3)GalNAc
# How it was run: as §1
# [8] = molecular target: Fuc(a1-3)[Gal(b1-4)]GlcNAc6S
# How it was run: as §1
# Fuc(b1-3)GlcNAc = molecular target: Fuc(b1-3)GlcNAc
# How it was run: as §1
# Gal(a1-3)Gal = molecular target: Gal(a1-3)Gal
# How it was run: as §1
# [9] = molecular target: Gal(a1-3)Gal(b1-4)[Fuc(a1-3)]GlcNAc(b1-2)Man(a1-3)[Gal(a1-3)Gal(b1-4)[Fuc(a1-3)]GlcNAc(b1-2)Man(a1-6)]Man(b1-4)GlcNAc(b1-4)GlcNAc
# How it was run: as §1
# Gal(a1-3)GalNAc = molecular target: Gal(a1-3)GalNAc
# How it was run: as §1
# [10] = molecular target: Gal(b1-3)Gal(b1-4)GlcNAc(b1-2)Man(a1-3)[Gal(b1-3)Gal(b1-4)GlcNAc(b1-2)Man(a1-6)]Man(b1-4)GlcNAc(b1-4)GlcNAc
# How it was run: as §1
# [11] = molecular target: Gal(b1-3)GalNAc(a1-3)[Fuc(a1-2)]Gal(b1-4)GlcNAc
# How it was run: as §1
# Gal(b1-3)GlcNAc = molecular target: Gal(b1-3)GlcNAc
# How it was run: as §1
# [12] = molecular target: Gal(b1-3)GlcNAc(b1-2)Man(a1-3)[Gal(b1-3)GlcNAc(b1-2)Man(a1-6)]Man(b1-4)GlcNAc(b1-4)GlcNAc
# How it was run: as §1
# [13] = molecular target: Gal(b1-3)GlcNAc(b1-3)Gal(b1-4)GlcNAc
# How it was run: as §1
# [14] = molecular target: Gal(b1-4)GlcNAc(b1-2)Man(a1-3)[Gal(b1-4)GlcNAc(b1-2)Man(a1-6)]Man(b1-4)GlcNAc(b1-4)[Fuc(a1-6)]GlcNAc
# How it was run: as §1
# [15] = molecular target: Gal(b1-4)GlcNAc(b1-2)[Gal(b1-4)GlcNAc(b1-4)]Man(a1-3)[Gal(b1-4)GlcNAc(b1-2)Man(a1-6)]Man(b1-4)GlcNAc(b1-4)GlcNAc
# How it was run: as §1
# [16] = molecular target: Gal(b1-4)GlcNAc(b1-3)Gal(b1-3)GlcNAc
# How it was run: as §1
# [17] = molecular target: Gal(b1-4)GlcNAc(b1-3)Gal(b1-4)[Fuc(a1-3)GlcNAc(b1-6)]Gal(b1-4)Glc
# How it was run: as §1
# [18] = molecular target: Gal(b1-4)GlcNAc(b1-3)[Gal(b1-4)GlcNAc(b1-6)]Gal(b1-4)GlcNAc
# How it was run: as §1
# [19] = molecular target: Gal(b1-4)GlcNAc(b1-3)[GlcNAc(b1-6)]Gal(b1-4)GlcNAc
# How it was run: as §1
# [20] = molecular target: Gal3S(b1-3)[Fuc(a1-4)]GlcNAc
# How it was run: as §1
# Gal3S(b1-4)Glc = molecular target: Gal3S(b1-4)Glc
# How it was run: as §1
# Gal3S(b1-4)GlcNAc6S = molecular target: Gal3S(b1-4)GlcNAc6S
# How it was run: as §1
# Gal6S(b1-4)GlcNAc6S = molecular target: Gal6S(b1-4)GlcNAc6S
# How it was run: as §1
# GalNAc(b1-4)Gal(b1-4)Glc = molecular target: GalNAc(b1-4)Gal(b1-4)Glc
# How it was run: as §1
# Glc(a1-4)Glc = molecular target: Glc(a1-4)Glc
# How it was run: as §1
# Glc(a1-6)Glc(a1-6)Glc = molecular target: Glc(a1-6)Glc(a1-6)Glc
# How it was run: as §1
# [21] = molecular target: GlcNAc(a1-4)Gal(b1-4)GlcNAc(b1-3)Gal(b1-4)GlcNAc
# How it was run: as §1
# [22] = molecular target: GlcNAc(a1-4)Gal(b1-4)GlcNAc(b1-3)Gal(b1-4)[Fuc(a1-3)]GlcNAc(b1-3)Gal(b1-4)[Fuc(a1-3)]GlcNAc
# How it was run: as §1
# [23] = molecular target: GlcNAc(b1-2)[GlcNAc(b1-6)]Man(a1-6)[GlcNAc(b1-2)Man(a1-3)]Man(b1-4)GlcNAc(b1-4)GlcNAc
# How it was run: as §1
# [24] = molecular target: GlcNAc(b1-2)[GlcNAc(b1-6)]Man(a1-6)[GlcNAc(b1-2)Man(a1-3)][GlcNAc(b1-4)]Man(b1-4)GlcNAc(b1-4)GlcNAc
# How it was run: as §1
# [25] = molecular target: GlcNAc(b1-3)[GlcNAc(b1-4)][GlcNAc(b1-6)]GlcNAc
# How it was run: as §1
# GlcNAc(b1-4)GlcNAc = molecular target: GlcNAc(b1-4)GlcNAc
# How it was run: as §1
# [26] = molecular target: Man(a1-3)[Man(a1-6)]Man(b1-4)GlcNAc(b1-4)GlcNAc
# How it was run: as §1
# [27] = molecular target: Neu5Ac(a2-3)Gal(b1-3)GlcNAc
# How it was run: as §1
# [28] = molecular target: Neu5Ac(a2-3)Gal(b1-3)[Neu5Ac(a2-6)]GalNAc
# How it was run: as §1
# [29] = molecular target: Neu5Ac(a2-3)Gal(b1-4)GlcNAc(b1-6)[Gal(b1-3)]GalNAc
# How it was run: as §1
# [30] = molecular target: Neu5Ac(a2-3)Gal(b1-4)[Fuc(a1-3)]GlcNAc(b1-3)GalNAc
# How it was run: as §1
# Neu5Ac(a2-3)GalNAc = molecular target: Neu5Ac(a2-3)GalNAc
# How it was run: as §1
# [31] = molecular target: Neu5Ac(a2-6)Gal(b1-4)GlcNAc(b1-2)Man(a1-3)[Gal(b1-4)GlcNAc(b1-2)Man(a1-6)]Man(b1-4)GlcNAc(b1-4)GlcNAc
# How it was run: as §1
# [32] = molecular target: Neu5Ac(a2-6)Gal(b1-4)GlcNAc(b1-2)Man(a1-6)Man(b1-4)GlcNAc(b1-4)GlcNAc
# How it was run: as §1
# [33] = molecular target: Neu5Ac(a2-8)Neu5Ac(a2-3)[GalNAc(b1-4)]Gal(b1-4)Glc
# How it was run: as §1
# [34] = molecular target: Neu5Ac(a2-8)Neu5Ac(a2-8)Neu5Ac(a2-3)[GalNAc(b1-4)]Gal(b1-4)Glc
# How it was run: as §1
# [35] = molecular target: Neu5Ac(b2-6)Gal(b1-4)GlcNAc
# How it was run: as §1
# [36] = molecular target: Neu5Ac9Ac(a2-3)Gal(b1-3)GlcNAc
# How it was run: as §1
# [37] = molecular target: Neu5Gc(b2-6)Gal(b1-4)GlcNAc
# How it was run: as §1
binder,measurement,setting,value
B1,glycan array binding signal (z-score),[1],0.954
same,glycan array binding signal (z-score),[2],-0.438
same,glycan array binding signal (z-score),[3],-0.092
same,glycan array binding signal (z-score),[4],0.666
same,glycan array binding signal (z-score),[5],-0.523
same,glycan array binding signal (z-score),[6],0.308
same,glycan array binding signal (z-score),[7],0.483
same,glycan array binding signal (z-score),[8],0.272
same,glycan array binding signal (z-score),Fuc(b1-3)GlcNAc,-0.332
same,glycan array binding signal (z-score),Gal(a1-3)Gal,-0.363
same,glycan array binding signal (z-score),[9],0.387
same,glycan array binding signal (z-score),Gal(a1-3)GalNAc,-0.593
same,glycan array binding signal (z-score),[10],0.187
same,glycan array binding signal (z-score),[11],0.269
same,glycan array binding signal (z-score),Gal(b1-3)GlcNAc,-0.339
same,glycan array binding signal (z-score),[12],-0.33
same,glycan array binding signal (z-score),[13],0.648
same,glycan array binding signal (z-score),[14],1.36
same,glycan array binding signal (z-score),[15],-0.461
same,glycan array binding signal (z-score),[16],-0.443
same,glycan array binding signal (z-score),[17],0.142
same,glycan array binding signal (z-score),[18],1.13
same,glycan array binding signal (z-score),[19],1.36
same,glycan array binding signal (z-score),[20],0.104
same,glycan array binding signal (z-score),Gal3S(b1-4)Glc,-0.269
same,glycan array binding signal (z-score),Gal3S(b1-4)GlcNAc6S,-0.506
same,glycan array binding signal (z-score),Gal6S(b1-4)GlcNAc6S,-0.122
same,glycan array binding signal (z-score),GalNAc(b1-4)Gal(b1-4)Glc,-0.211
same,glycan array binding signal (z-score),Glc(a1-4)Glc,-0.482
same,glycan array binding signal (z-score),Glc(a1-6)Glc(a1-6)Glc,0.261
same,glycan array binding signal (z-score),[21],12.5
same,glycan array binding signal (z-score),[22],1.45
same,glycan array binding signal (z-score),[23],-0.199
same,glycan array binding signal (z-score),[24],0.017
same,glycan array binding signal (z-score),[25],0.413
same,glycan array binding signal (z-score),GlcNAc(b1-4)GlcNAc,-0.215
same,glycan array binding signal (z-score),[26],-0.552
same,glycan array binding signal (z-score),[27],-0.205
same,glycan array binding signal (z-score),[28],0.143
same,glycan array binding signal (z-score),[29],1.16
same,glycan array binding signal (z-score),[30],0.955
same,glycan array binding signal (z-score),Neu5Ac(a2-3)GalNAc,0.007
same,glycan array binding signal (z-score),[31],1.86
same,glycan array binding signal (z-score),[32],0.578
same,glycan array binding signal (z-score),[33],1.66
same,glycan array binding signal (z-score),[34],-0.121
same,glycan array binding signal (z-score),[35],0.387
same,glycan array binding signal (z-score),[36],-0.207
same,glycan array binding signal (z-score),[37],0.153
